{
  "source": "PubChem BioAssay (Tox21)",
  "note": "Results filed as inconclusive are left out. Entries that show only a call come without a potency. Calls of active or inactive are those of the source. Unless noted, the call rests on the fitted dose curve.",
  "data": [
    {"tested_on": "thyroid hormone receptor (rat, GH3 cells)", "experiment": "qHTS assay to identify small molecule agonists of the thyroid receptor (TR) signaling pathway (AID 743066); further: potency means the concentration at half of the fitted maximal effect", "details": "GH3.TRE-Luc cells, TR agonist luciferase, 24 h; series mostly up to 83.9 µM", "values": [
      {"smiles": "Cc1nc2ccccc2c(=O)o1", "Potency": "inactive"},
      {"smiles": "FC(F)(F)/C(=N\\OCC1OCCO1)c1ccc(Cl)cc1", "Potency": "inactive"},
      {"smiles": "C=CCCCCCCCCCCC", "activation": "-1.31% [at 8.08 µM] (inactive)"},
      {"smiles": "CCCCCCCCCCCCCC(=O)OC", "Potency": "inactive"},
      {"smiles": "NC(Cc1c[nH]c2ccccc12)C(=O)O", "note": "(stereo not drawn)", "Potency": "inactive"},
      {"smiles": "CNC(=O)C(c1ccccc1)c1ccccc1", "Potency": "inactive"},
      {"smiles": "Cc1nc(C)nc(N2C[C@@H](C)N(c3ccnc([C@@H](C)O)n3)[C@@H](C)C2)n1", "Potency": "inactive"},
      {"smiles": "NS(=O)(=O)c1cc2c(cc1Cl)NC(C(Cl)Cl)NS2(=O)=O", "note": "(stereo not drawn)", "Potency": "inactive"},
      {"smiles": "O=C(O)c1ccccc1C(=O)Nc1ccc(S(=O)(=O)Nc2nccs2)cc1", "Potency": "inactive"},
      {"smiles": "C[C@H](CCC(=O)NCC(=O)O)[C@H]1CC[C@H]2[C@@H]3[C@H](O)C[C@@H]4C[C@H](O)CC[C@]4(C)[C@H]3C[C@H](O)[C@]12C", "Potency": "74.8 µM (active)"},
      {"smiles": "COc1ccc(/C=N/NC(=O)c2ccncc2)cc1OC", "Potency": "inactive"},
      {"smiles": "C=CCOc1cc(Cl)ccc1C(=O)NCCN(CC)CC", "Potency": "inactive"},
      {"smiles": "CCCCCCCC[Si](OCC)(OCC)OCC", "Potency": "inactive"},
      {"smiles": "O=C1c2ccccc2-c2ccccc21", "Potency": "inactive"},
      {"smiles": "CC(C)COC(=O)/C=C/c1ccccc1", "Potency": "inactive"},
      {"smiles": "CN(C1CCCCC1)S(=O)(=O)c1ccccc1N", "Potency": "inactive"},
      {"smiles": "O=C1OC(=O)c2cc(Oc3ccc4c(c3)C(=O)OC4=O)ccc21", "Potency": "inactive"},
      {"smiles": "Nc1cc(C(=O)O)ccc1Cl", "Potency": "inactive"},
      {"smiles": "CCc1nccnc1C", "Potency": "inactive"},
      {"smiles": "CC(=O)OCCCc1ccccc1", "Potency": "inactive"},
      {"smiles": "CC(C)COC(=O)CCCCC(=O)OCC(C)C", "Potency": "inactive"},
      {"smiles": "CCN1CN(CC)CN(CC)C1", "Potency": "inactive"},
      {"smiles": "CCS(=O)(=O)CCn1c([N+](=O)[O-])cnc1C", "Potency": "inactive"},
      {"smiles": "CC(C)=CC(C)(C)C", "Potency": "inactive"},
      {"smiles": "OC[C@@H](O)[C@H](O)[C@@H](O)[C@@H](O)CO", "Potency": "inactive"},
      {"smiles": "CCC(=O)OCCC(C)CCC=C(C)C", "note": "(stereo not drawn)", "Potency": "inactive"},
      {"smiles": "CCCCCCCCC(=O)OCC", "Potency": "inactive"},
      {"smiles": "FC(F)(F)c1ccc(Cl)cc1Cl", "Potency": "inactive"},
      {"smiles": "CC(=O)c1ccc(OCC(=O)N2CCCCC2)cc1", "Potency": "inactive"},
      {"smiles": "CCCCCCCCCCCCC", "Potency": "inactive"},
      {"smiles": "COc1ccc(NS(=O)(=O)c2ccc(N)cc2)nn1", "Potency": "inactive"}
    ]},
    {"target": "Estrogen receptor (Homo sapiens) (UniProt P03372)", "sequence (P03372 whole entry, looked up)": "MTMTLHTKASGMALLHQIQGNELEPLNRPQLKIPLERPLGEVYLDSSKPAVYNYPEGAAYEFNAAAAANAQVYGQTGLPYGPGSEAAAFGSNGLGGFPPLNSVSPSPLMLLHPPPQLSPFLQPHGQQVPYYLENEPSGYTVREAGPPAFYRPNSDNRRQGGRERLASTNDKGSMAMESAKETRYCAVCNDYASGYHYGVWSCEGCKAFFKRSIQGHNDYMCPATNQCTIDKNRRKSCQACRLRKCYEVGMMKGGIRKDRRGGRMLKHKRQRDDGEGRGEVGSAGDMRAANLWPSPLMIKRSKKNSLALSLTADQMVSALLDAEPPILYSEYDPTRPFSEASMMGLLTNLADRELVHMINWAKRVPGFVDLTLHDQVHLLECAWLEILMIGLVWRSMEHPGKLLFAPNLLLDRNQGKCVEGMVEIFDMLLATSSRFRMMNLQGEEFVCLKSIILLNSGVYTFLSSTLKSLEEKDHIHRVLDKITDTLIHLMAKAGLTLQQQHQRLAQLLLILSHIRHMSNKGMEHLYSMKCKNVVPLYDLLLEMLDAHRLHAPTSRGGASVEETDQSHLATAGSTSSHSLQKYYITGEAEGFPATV", "experiment": "qHTS assay to identify small molecule antagonists of the estrogen receptor alpha (ER-alpha) signaling pathway (AID 743069; active means well fitted curve in the direction sought with a large enough effect in the signal ratio in the repeat runs, not every such curve was filed as active; the % refers to the signal ratio)", "details": "HEK293 ER-alpha-UAS-bla, beta-lactamase ratio, antagonist mode; series mostly up to 69.4 µM", "how_it_was_run": "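In this cell-based reporter format, GripTite HEK293 cells harbouring ER-alpha-UAS-bla were grown overnight with 2% charcoal-stripped FBS, dosed with DMSO-dissolved compounds, then challenged with 17beta-estradiol. After 18 hr at 37C, beta-lactamase activity was detected by FRET fluorescence.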", "values": [
      {"smiles": "Cc1nc2ccccc2c(=O)o1", "Potency": "inactive"},
      {"smiles": "FC(F)(F)/C(=N\\OCC1OCCO1)c1ccc(Cl)cc1", "Potency": "inactive"},
      {"smiles": "C=CCCCCCCCCCCC", "activity, negative = inhibition": "-5.51% [at 6.71 µM] (inactive)"},
      {"smiles": "CCCCCCCCCCCCCC(=O)OC", "Potency": "inactive"},
      {"smiles": "CNC(=O)C(c1ccccc1)c1ccccc1", "Potency": "inactive"},
      {"smiles": "Cc1nc(C)nc(N2C[C@@H](C)N(c3ccnc([C@@H](C)O)n3)[C@@H](C)C2)n1", "Potency": "inactive"},
      {"smiles": "COc1ccc(/C=N/NC(=O)c2ccncc2)cc1OC", "Potency": "inactive"},
      {"smiles": "CC(C)COC(=O)/C=C/c1ccccc1", "Potency": "inactive"},
      {"smiles": "O=C1OC(=O)c2cc(Oc3ccc4c(c3)C(=O)OC4=O)ccc21", "Potency": "inactive"},
      {"smiles": "Nc1cc(C(=O)O)ccc1Cl", "Potency": "inactive"},
      {"smiles": "CCc1nccnc1C", "Potency": "inactive"},
      {"smiles": "CCN1CN(CC)CN(CC)C1", "Potency": "inactive"},
      {"smiles": "CCS(=O)(=O)CCn1c([N+](=O)[O-])cnc1C", "Potency": "inactive"},
      {"smiles": "OC[C@@H](O)[C@H](O)[C@@H](O)[C@@H](O)CO", "Potency": "inactive"},
      {"smiles": "CCCCCCCCC(=O)OCC", "Potency": "inactive"},
      {"smiles": "CC(=O)c1ccc(OCC(=O)N2CCCCC2)cc1", "Potency": "inactive"},
      {"smiles": "CCCCCCCCCCCCC", "Potency": "inactive"},
      {"smiles": "COc1ccc(NS(=O)(=O)c2ccc(N)cc2)nn1", "Potency": "inactive"}
    ]},
    {"tested_on": "not listed separately", "experiment": "qHTS assay to identify small molecule antagonists of the estrogen receptor alpha (ER-alpha) signaling pathway - cell viability counter screen (AID 743074); further: nearly all actives have a fitted effect of over 45% in size; further: potency means the concentration at half of the fitted maximal effect", "details": "ERalpha-bla HEK293 viability, CellTiter-Glo luminescence, 18 h; series mostly up to 69.4 µM", "values": [
      {"smiles": "CCCCC/C=C/CC(=O)OC", "Potency": "inactive"},
      {"smiles": "Cc1nc2ccccc2c(=O)o1", "Potency": "inactive"},
      {"smiles": "CCN(CCO)c1cccc(C)c1", "Potency": "inactive"},
      {"smiles": "FC(F)(F)/C(=N\\OCC1OCCO1)c1ccc(Cl)cc1", "Potency": "inactive"},
      {"smiles": "CCCCCCCCCCCCCC(=O)OC", "Potency": "inactive"},
      {"smiles": "NC(Cc1c[nH]c2ccccc12)C(=O)O", "note": "(stereo not drawn)", "Potency": "inactive"},
      {"smiles": "CNC(=O)C(c1ccccc1)c1ccccc1", "Potency": "inactive"},
      {"smiles": "Cc1nc(C)nc(N2C[C@@H](C)N(c3ccnc([C@@H](C)O)n3)[C@@H](C)C2)n1", "Potency": "inactive"},
      {"smiles": "NS(=O)(=O)c1cc2c(cc1Cl)NC(C(Cl)Cl)NS2(=O)=O", "note": "(stereo not drawn)", "Potency": "inactive"},
      {"smiles": "O=C(O)c1ccccc1C(=O)Nc1ccc(S(=O)(=O)Nc2nccs2)cc1", "Potency": "inactive"},
      {"smiles": "C[C@H](CCC(=O)NCC(=O)O)[C@H]1CC[C@H]2[C@@H]3[C@H](O)C[C@@H]4C[C@H](O)CC[C@]4(C)[C@H]3C[C@H](O)[C@]12C", "Potency": "inactive"},
      {"smiles": "COc1ccc(/C=N/NC(=O)c2ccncc2)cc1OC", "Potency": "inactive"},
      {"smiles": "C=CCOc1cc(Cl)ccc1C(=O)NCCN(CC)CC", "Potency": "inactive"},
      {"smiles": "CCCCCCCC[Si](OCC)(OCC)OCC", "Potency": "54.9 µM (active)"},
      {"smiles": "O=C(CN1CCN(Cc2ccc3c(c2)OCO3)CC1)N1c2ccccc2Sc2ccccc21", "Potency": "inactive"},
      {"smiles": "O=C1c2ccccc2-c2ccccc21", "Potency": "inactive"},
      {"smiles": "CC(C)COC(=O)/C=C/c1ccccc1", "Potency": "inactive"},
      {"smiles": "CN(C1CCCCC1)S(=O)(=O)c1ccccc1N", "Potency": "inactive"},
      {"smiles": "O=C1OC(=O)c2cc(Oc3ccc4c(c3)C(=O)OC4=O)ccc21", "Potency": "inactive"},
      {"smiles": "Nc1cc(C(=O)O)ccc1Cl", "Potency": "inactive"},
      {"smiles": "CCc1nccnc1C", "Potency": "inactive"},
      {"smiles": "CC(=O)OCCCc1ccccc1", "Potency": "inactive"},
      {"smiles": "CC(C)COC(=O)CCCCC(=O)OCC(C)C", "Potency": "inactive"},
      {"smiles": "CCN1CN(CC)CN(CC)C1", "Potency": "inactive"},
      {"smiles": "CCS(=O)(=O)CCn1c([N+](=O)[O-])cnc1C", "Potency": "inactive"},
      {"smiles": "CC(C)=CC(C)(C)C", "Potency": "inactive"},
      {"smiles": "OC[C@@H](O)[C@H](O)[C@@H](O)[C@@H](O)CO", "Potency": "inactive"},
      {"smiles": "CCC(=O)OCCC(C)CCC=C(C)C", "note": "(stereo not drawn)", "Potency": "inactive"},
      {"smiles": "CCCCCCCCC(=O)OCC", "Potency": "inactive"},
      {"smiles": "FC(F)(F)c1ccc(Cl)cc1Cl", "Potency": "inactive"},
      {"smiles": "O=c1cc(O)c(Cl)c[nH]1", "Potency": "inactive"},
      {"smiles": "CC(=O)c1ccc(OCC(=O)N2CCCCC2)cc1", "Potency": "inactive"},
      {"smiles": "CCCCCCCCCCCCC", "Potency": "inactive"},
      {"smiles": "COc1ccc(NS(=O)(=O)c2ccc(N)cc2)nn1", "Potency": "inactive"}
    ]}
  ]
}
